Entries with a potency or affinity are not part of this list. The source made the active and inactive calls. The rule behind the calls is not given here.
biological target: Kelch-like ECH-associated protein 1 (Homo sapiens) + Nuclear factor erythroid 2-related factor 2 (Homo sapiens) (UniProt Q14145+Q16236); assay: disruptors of Keap1 binding to Nrf2 peptide – biochemical, fluorescence polarization, cherry-picked samples, dose response (AID 588683); settings: plate reader; series mostly up to 26 µM;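 note: Kelch domain of Keap1 binding a fluorescein-labelled 9mer Nrf2 peptide; more negative means stronger inhibition of peptide binding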
Sequence (Q14145 whole entry, looked up, the tested form may be a part): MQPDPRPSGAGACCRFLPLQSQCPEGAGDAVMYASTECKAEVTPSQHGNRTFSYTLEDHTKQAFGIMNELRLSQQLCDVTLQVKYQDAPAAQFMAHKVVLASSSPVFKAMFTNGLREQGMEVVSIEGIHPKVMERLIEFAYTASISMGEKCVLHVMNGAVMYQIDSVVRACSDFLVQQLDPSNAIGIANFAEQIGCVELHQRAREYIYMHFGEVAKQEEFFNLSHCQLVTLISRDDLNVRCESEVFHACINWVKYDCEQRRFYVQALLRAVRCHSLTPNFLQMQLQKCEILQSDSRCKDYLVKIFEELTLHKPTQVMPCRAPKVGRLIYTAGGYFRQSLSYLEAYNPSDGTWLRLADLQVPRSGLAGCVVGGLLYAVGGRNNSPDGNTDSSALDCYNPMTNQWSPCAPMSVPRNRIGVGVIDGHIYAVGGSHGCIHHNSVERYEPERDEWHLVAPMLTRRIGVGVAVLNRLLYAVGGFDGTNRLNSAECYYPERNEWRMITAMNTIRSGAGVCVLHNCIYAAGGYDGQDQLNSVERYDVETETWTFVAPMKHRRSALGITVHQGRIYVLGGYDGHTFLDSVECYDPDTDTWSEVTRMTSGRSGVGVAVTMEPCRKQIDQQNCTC
Sequence (Q16236 whole entry, looked up, the tested form may be a part): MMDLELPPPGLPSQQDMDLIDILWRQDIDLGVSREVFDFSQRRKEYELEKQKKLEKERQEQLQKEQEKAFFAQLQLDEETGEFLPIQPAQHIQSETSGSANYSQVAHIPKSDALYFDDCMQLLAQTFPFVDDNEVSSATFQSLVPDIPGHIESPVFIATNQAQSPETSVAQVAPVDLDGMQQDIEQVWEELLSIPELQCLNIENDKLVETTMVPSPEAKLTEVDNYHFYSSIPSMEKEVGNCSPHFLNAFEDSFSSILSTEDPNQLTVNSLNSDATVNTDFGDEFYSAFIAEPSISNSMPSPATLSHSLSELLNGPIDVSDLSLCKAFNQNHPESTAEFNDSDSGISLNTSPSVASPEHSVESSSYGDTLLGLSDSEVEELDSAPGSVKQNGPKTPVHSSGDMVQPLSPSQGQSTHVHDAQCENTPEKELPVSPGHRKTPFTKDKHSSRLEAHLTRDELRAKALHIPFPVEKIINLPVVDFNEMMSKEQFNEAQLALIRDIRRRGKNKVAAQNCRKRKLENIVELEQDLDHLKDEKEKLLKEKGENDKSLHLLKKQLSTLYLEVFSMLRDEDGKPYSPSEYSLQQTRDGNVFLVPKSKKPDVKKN

outcome, inactive:
COc1cc2c3nnc(-c4ccc(F)cc4)c-3cn(Cc3ccccc3)c2cc1OC, COc1ccc(C(=O)c2ccsc2N)cc1, CCCN1CNC(=S)N(c2cc(C)ccc2C)C1, CCOC(=O)c1c(=O)n(O)c2ccc(OC)cc2[n+]1[O-], Cc1ccc(C(=O)NNC(=O)c2n[nH]c(=O)c3ccccc23)cc1C, COc1cc(/C=C/C(=O)OCC(=O)c2ccc3c(c2)NC(=O)CO3)ccc1OC(F)F, Cc1ccc(Cn2c(=N)c(C(=O)NC3CCCC3)cc3c(=O)n4ccccc4nc32)cc1, Cc1[nH]nc2c1C(CC(C)C)C(C#N)=C(N)O2 (stereo not drawn), CC(C)C(C(=O)O)N1C(=O)/C(=C/C=C/c2ccco2)SC1=S (stereo not drawn), CCCC1OC23CCCCC2C(C#N)(C#N)C1(C#N)C(=N)O3 (stereo not drawn), C=CCOc1ccc(CNc2ccc(NC(=O)CC(C)C)cc2)cc1OC, COc1ccc(/C=c2\s/c(=C(/C#N)C(=O)NCc3ccco3)n(-c3ccccc3)c2=O)cc1, CN(C)CCN(C)Cc1c2ccccc2c(CN(C)CCN(C)C)c2ccccc12, O=[N+]([O-])c1cc(C(F)(F)F)ccc1NC1CCN(Cc2ccccc2)CC1, COc1ccccc1CNC(=O)c1ccccc1NS(C)(=O)=O, COc1ccc(Nc2nc3ccccc3nc2-n2nc(C)cc2C)cc1, O=C(NNc1cc(Cl)ccc1Cl)c1cccs1, CCCCN1C(=O)/C(=C2/Sc3ccccc3N2C)S/C1=N\c1ncn[nH]1, CCOC(=O)C(C)(C)N(Cc1ccccc1C)S(=O)(=O)c1ccc(Cl)c([N+](=O)[O-])c1, O=S(=O)(O)c1ccc(O)c2cc(Nc3ccccc3)ccc12, CCOC(=O)C1=C(C)NC(C)=C(C(=O)OCC)C1c1ccc([N+](=O)[O-])s1, N/C(=N/OC(=O)c1ccc(Cl)cc1)c1ncc([N+](=O)[O-])s1, CC1(C)CC(=O)C2=C(C1)OC(N)=C(C#N)[C@@H]2c1ccccc1[N+](=O)[O-], O=c1[nH]c(-[n+]2ccccc2)c(/C=N/NC([S-])=Nc2ccccc2)s1, O=C(Nn1cnnc1)c1ccc(Cl)c(Cl)c1, CC(C)Cn1c(N)c(C(=O)CSc2nnc(-c3ccco3)n2C)c(=O)n(C)c1=O, COC(=O)c1cc(N2CCN(C)CC2)nc2ccccc12, Cc1ccc(C)c(N2CCN(C(=O)c3cc4ccccn4n3)CC2)c1, CCN1/C(=C\c2ccc3ccccc3[n+]2CC)Sc2cc(C)ccc21, Cc1cc(C)c2nc3sc(C(=O)N4CCOCC4)c(N)c3cc2c1, O=C1c2ccccc2-c2onc3ccc(N4CCCC4)c1c23, N#C/C(=C\c1ccc[nH]1)C(=O)N1CCCCC1, CCCC1C2CN(C(C)C)CC=C2C(C#N)=C(N)C1(C#N)C#N (stereo not drawn), COc1ccc(C2N3CC4(C)CN2CC(C)(C3)C4O)cc1 (stereo not drawn), COc1cc(/C=C/CN2CCN(CCC(C)C)C(CCO)C2)ccc1O (stereo not drawn), CCCCC1OC23CCCCC2C(C#N)(C(=N)O3)C1(C#N)C#N (stereo not drawn), CCn1nnnc1SCC(=O)N(C)C1CCS(=O)(=O)C1 (stereo not drawn), COc1ccc(NC(=O)Cc2ccsc2)cc1S(=O)(=O)N1CCOCC1
